Source: PubChem
MCF10A rerep – induces DNA re-replication in MCF 10a normal breast cells; Potency, µM (top dose mostly 46.1 µM), inactives show top-dose activity, positive = re-replication, most hits filed as activators; 350,000 tested, 2.9% active; MCF 10A DNA re-replication, Hoechst nuclear intensity, 48 h; AID 624296; further: potency means the concentration at half of the fitted maximal effect; % of control where 0% means no effect; nearly all actives have a fitted effect of over 50% in size
IL1B secr inh – blocks inflammasome-driven IL-1 beta release; THP-1 LPS/ATP IL-1B secretion, AlphaLISA, 16 h; active compounds read low; activity change, % at 57.5 µM; 360,000 tested, 4.7% active; AID 743279; in the data active means activity change below about -50%; inconclusive means mostly about -30% to -49%; further: on the % scale 0 is the no-effect control and ±100 the full control effect
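THP-1 cells pretreated 1 hr with compounds (up to 57.5 uM final), then stimulated with LPS (250 ng/mL final) plus ATP (1.25 mM final); secreted IL-1B measured by AlphaLISA after 16 hr, decreased signal indicating inhibition.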
SW480 rereplic – DNA re-replication induction in SW480 cells. SW480 DNA re-replication, Hoechst DNA content imaging, 48 h. Potency, µM (titrated, usually from 46.1 µM), inactives show at the highest dose re-replication activation, most hits filed as activators. 340,000 tested, 1.8% active. AID 624297; further: potency means the concentration at half of the fitted maximal effect; % of control where 0% means no effect; nearly all actives have a fitted effect of over 55% in size
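Image-based DNA-content assay: after two days of treatment, nuclei were labelled with the DNA dye Hoechst and imaged, and hits were compounds raising the count of nuclei showing high fluorescence intensity.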
Gal4-VP16 FLuc – counter-screen for ROR gamma inhibitors: Gal4-VP16 reporter; Potency, µM (highest dose often 53.6 µM), for inactives: top-dose activity, negative = inhibition, hits mostly inhibitors; Drosophila S2 Gal4-VP16 UAS-luciferase, luminescence, 20 h; 310,000 tested, 3.5% active; AID 2546;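 further: Gal4-VP16 expression switched on by copper sulfate through the metallothionein promoter; potency means the concentration at half of the fitted maximal effect; on the % scale 0 is the no-effect control and ±100 the full control effect; nearly all actives have a fitted effect of over 50% in size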
RORg inh – blocks mouse ROR gamma transcriptional activity. 310,000 tested, 5.4% active. P51450. Potency, µM (series often up to 53.6 µM), without a hit: top-dose activity change, negative = inhibition, most hits filed as inhibitors. Drosophila S2 Gal4-RORgamma UAS-luciferase reporter, 20 h. AID 2551; further: potency means the concentration at half of the fitted maximal effect; on the % scale 0 is the no-effect control and ±100 the full control effect; nearly all actives have a fitted effect of over 60% in size
Target sequence (P51450 whole entry, looked up, the tested form may be a part): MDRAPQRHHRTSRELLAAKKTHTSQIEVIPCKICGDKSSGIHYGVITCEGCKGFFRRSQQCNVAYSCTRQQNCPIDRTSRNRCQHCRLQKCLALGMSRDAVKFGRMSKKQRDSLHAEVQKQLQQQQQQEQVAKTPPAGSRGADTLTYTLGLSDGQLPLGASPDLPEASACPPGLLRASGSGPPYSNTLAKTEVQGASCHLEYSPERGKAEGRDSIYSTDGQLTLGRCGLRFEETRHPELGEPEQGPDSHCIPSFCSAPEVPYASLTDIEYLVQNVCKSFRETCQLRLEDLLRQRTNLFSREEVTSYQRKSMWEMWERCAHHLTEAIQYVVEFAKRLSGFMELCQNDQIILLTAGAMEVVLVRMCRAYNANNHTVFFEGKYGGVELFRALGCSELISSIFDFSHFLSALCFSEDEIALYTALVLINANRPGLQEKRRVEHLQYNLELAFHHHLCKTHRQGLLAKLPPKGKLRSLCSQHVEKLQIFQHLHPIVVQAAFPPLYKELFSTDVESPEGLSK
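Compounds are pin-transferred onto Drosophila Schneider cells expressing a copper-inducible Gal4–ROR gamma transactivation domain fusion. After 1 hr, copper sulfate is added to 700 uM final; luciferase is read 20 hr later.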
Starred values were filed as active, the others as inactive; u = inconclusive; x = no result given; ! = not active in a repeat; [ ] = another dose, or the depositor's remark. Rows were chosen to be rich in hits. Some 11% of all compounds tested hit in one or more screens of this group. Unless noted, the call rests on the fitted dose curve; in most records, active means well fitted curve in the direction sought with a large enough effect; inconclusive means small, poorly fitted or top-dose-only effect, or another doubt; inactive means no such curve, though single readings can be large; an effect the other way counts as inactive or inconclusive.

SMILES | MCF10A rerep | IL1B secr inh | SW480 rereplic | Gal4-VP16 FLuc | RORg inh
CC(C)(C)Nc1oc(-c2ccccc2)nc1-c1ccccc1 | x | x | x | 2% | -21%
Cc1ccc(S(=O)(=O)N2CCCCC2)cc1NC(=O)CSc1nc(N)cc(=O)[nH]1 | 1% | 3 | -1% | x | x
CC(C)(C)C(=O)NC(NC(=S)Nc1sc2c(c1C#N)CCCC2)C(Cl)(Cl)Cl (stereo not given) | u | 5 | 11% | u | 10µM*
Fc1ccc(-c2cn3cc(C(F)(F)F)cc(Cl)c3n2)cc1 | u | 20 | u | -18% | -15%
COCCNC(=O)C1CCCN(C(=O)c2ccnc(Cl)c2)CC1 (stereo not given) | x | -62* | x | x | x
Cc1nc2sc(C(c3ccco3)N3CCN(c4ccccc4F)CC3)c(O)n2n1 (stereo not given) | 18µM* | 25 | 17% | -3% | 5%
Cc1ccc2nc(SCC(=O)O)nc(C)c2c1 | 13% | 3 | -4% | 5% | -10%
O=C(Cc1ccc(NC2=NC3CS(=O)(=O)CC3S2)cc1)NCCc1ccccc1 (stereo not given) | 7% | -2 | -10% | -7% | -1%
Cc1cc(OCC(=O)OC(C)C(=O)NC2CC2)c(C(C)C)cc1Cl (stereo not given) | x | 9 | x | x | x
Oc1ccc(Br)cc1-c1ccnn1-c1ccccc1 | 7.3µM* | -1 | u | 1% | 7%
COCCN1C(=S)N[C@@H](c2cccc(F)c2)C(C(=O)OC)=C1C | x | x | x | 11µM*! | 3.5µM*!
CCOC(=O)C1CCCN(C(=O)Cn2cnc3sc(C)c(S(=O)(=O)N4CCOCC4)c3c2=O)C1 (stereo not given) | -4% | -53* | -2% | 0% | 0%
Cc1cccc(N=Nc2c(C)[nH]n(C(N)=S)c2=O)c1C | x | x | x | 1.6µM* | 0.4µM*
COc1ccc(/C=C(\C#N)c2nc3ccccc3[nH]2)cc1O | u | u | u | -30% | u
CCc1ccc2[nH]c(=O)c(CN(CCN(C)C)C(=O)Nc3ccccc3OC)cc2c1 | 19% | u | 12% | 7% | 18%
C[C@@H]1CN([C@H](C)CO)C(=O)Cc2cc(NC(=O)Nc3ccccc3)ccc2O[C@@H]1CN(C)Cc1ccc2c(c1)OCO2 | 20% | -64* | u | x | x
COc1ccccc1/C=N/NC(=O)CO | 6% | 27 | -4% | -13%[10 µM] | -19%
CCC1=NN(C(=O)C(=O)Nc2ccccc2OC)C(O)(C(F)(F)F)C1 (stereo not given) | u | 45 | -2% | u | 13µM*
CCCN(CC(=O)Nc1ccccc1C)C(=O)c1ccc(=O)n(Cc2ccccc2)n1 | -9% | -87* | -6% | x | x
Fc1ccc2c(c1)C1C=CCC1C(c1cc3c(cc1Br)OCO3)N2 (stereo not given) | 23µM* | 21 | u | -4% | 34%
O=C(O)Cn1cc(C(=S)N2CCCCC2)c2ccccc21 | 0.58µM* | 8 | -12% | -14% | 5%
CCCCN(C(=O)CCC(=O)Nc1cc(C)on1)C(C(=O)NC1CCCC1)c1ccccc1OCC (stereo not given) | 16% | u | -6% | -6% | 23%
COc1ccc(C(=O)c2[nH]c(N)c(C(=O)NCCc3c[nH]c4ccccc34)c2-c2c(F)cccc2Cl)cc1 | x | -9 | x | x | x
CCOC(=O)COc1cccc2c(=O)n(CC(=O)N3CCCCC3)ccc12 | -7% | 25 | -3% | 0% | 9%
COc1cccc(C(=O)N2CCC[C@H]2C(=O)N2CCC[C@H]2C(=O)NCc2ccccn2)c1 | x | 20 | x | x | x
SMILES | MCF10A rerep | IL1B secr inh | SW480 rereplic | Gal4-VP16 FLuc | RORg inh
COc1ccc(C2CC(c3ccc(F)cc3)n3nc(NC(=O)c4ccco4)nc3N2)cc1 (stereo not given) | 0% | -5 | -1% | 13µM* | 7.1µM*
CCN(c1ccccc1)S(=O)(=O)c1cc(C(=O)NCC(c2ccc(OC)cc2)N(C)C)ccc1C (stereo not given) | u | -74* | u | x | x
O=C(O)CSc1cc(C(=O)c2ccccc2O)cn2c(=O)c3c(-c4ccccc4)csc3nc12 | 5.2µM* | 15 | u | 5% | -19%
O=C(NC(=S)Nc1ccc(CN2CCCCC2)cc1)c1cccc(OCc2ccccc2)c1 | 23µM* | 0 | 3% | u | 10µM*
CC12CCC=CC1C(c1ccc(/C=C/c3ccccc3)cc1F)N(Cc1ccccc1)C2=O (stereo not given) | x | x | x | -9% | 12%
Cn1cccc1C(=O)N1CCC2(CCCN(c3ccccn3)C2)CC1 | x | x | x | 6% | 14%
